Laboratory results taken from PubChem BioAssay (NCATS).
Records with an inconclusive call do not appear. Entries that show only a call come without a potency. Values without a mark were called inactive. Activity calls are given as the source filed them. Calls come from the whole dose curve; as a rule, active = well fitted curve in the direction sought with a large enough effect; inconclusive = small, poorly fitted or top-dose-only effect, or another doubt; inactive = no such curve, though single readings can be large; an effect the other way counts as inactive or inconclusive.

Assays:
[1] = target: Cellular tumor antigen p53 (Homo sapiens) (UniProt P04637); assay: Primary qHTS for small molecule compounds that upregulate eGFP-tagged delta133p53alpha (in N-terminal) cells. (AID 2060322); details: NCI-H358 eGFP-delta133p53alpha fluorescence, 24 h; activation: stronger effect = higher value; note: nearly all actives have a fitted effect of over 75% in size; note: potency is the fitted concentration of half-maximal effect;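 for activation: cells pre-induced with doxycycline then dosed without doxycycline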
Procedure, shortened: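 NCI-H358 cells pre-induced 24 h with 10 ng/ml doxycycline for eGFP-delta133p53alpha, plated dox-free and exposed 24 h at 37C to titrated compounds. Fixed, Hoechst-stained; gated GFP peak intensity by laser scanning cytometry, normalized to DMSO (0%) and 57.5 uM 5-azacytidine (100%).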

[2] = target: Aldehyde dehydrogenase, mitochondrial (Homo sapiens) (UniProt P05091); assay: qHTS for Inhibitors of the Aldehyde Dehydrogenase Family (ALDH2) Primary screen (AID 2061308); details: ALDH2 enzyme inhibition qHTS, 1536-well; series mostly up to 56 µM; note: nearly all actives have a fitted effect of over 55% in size
[3] = target: Retinaldehyde dehydrogenase 3 (Homo sapiens) (UniProt P47895); assay: qHTS for Inhibitors of the Aldehyde Dehydrogenase Family (ALDH1A3) Primary screen (AID 2061315); details: ALDH inhibition qHTS; series mostly up to 56 µM; note: potency is the fitted concentration of half-maximal effect

Sequence of Cellular tumor antigen p53 (Homo sapiens) (P04637 whole entry, looked up): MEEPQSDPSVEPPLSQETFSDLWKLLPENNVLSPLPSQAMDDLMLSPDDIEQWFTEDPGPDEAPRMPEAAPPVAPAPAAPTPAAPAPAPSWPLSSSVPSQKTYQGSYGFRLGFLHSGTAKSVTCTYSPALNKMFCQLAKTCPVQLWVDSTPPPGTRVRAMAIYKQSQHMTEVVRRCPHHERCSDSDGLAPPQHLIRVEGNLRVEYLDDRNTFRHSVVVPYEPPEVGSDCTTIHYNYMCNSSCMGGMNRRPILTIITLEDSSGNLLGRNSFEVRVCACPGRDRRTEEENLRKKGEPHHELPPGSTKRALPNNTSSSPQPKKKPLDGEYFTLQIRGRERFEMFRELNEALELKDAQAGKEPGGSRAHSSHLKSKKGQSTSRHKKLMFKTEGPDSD

Row | Structure (SMILES) | activation [1] [%] | Potency [2] | Potency [3] | activity change, negative = inhibition [2] | activity change, negative = inhibition [3] | Potency [1]
1 | CC(=O)C1(C)CCC2C3C=C(C)C4=CC(=O)CCC4(C)C3CCC21C (stereo not given) | -17 | inactive | inactive |  |  | 
2 | CC1=C2C(=O)C=C(CO[C@@H]3O[C@H](CO)[C@@H](O)[C@H](O)[C@H]3O)[C@@H]2[C@H]2OC(=O)[C@H](C)[C@@H]2[C@@H](O)C1 | -7.63 | inactive | inactive |  |  | 
3 | COC(=O)C1=C[C@@H](O)[C@@H](O)[C@H](O[C@@H]2O[C@H](COC(=O)/C=C/c3ccccc3)[C@@H](O)[C@H](O)[C@H]2O)C1 | -3.05 | inactive | inactive |  |  | 
4 | CC(=O)N[C@H]1CCN(c2ccc(C3=NOC(CN[S+](=O)([O-])C(C)C)C3)cc2F)C1 (stereo not given in full) | 11.7 | inactive | inactive |  |  | 
5 | COc1cc(/C=C2\CCCN([C@@H](C)c3ccc(F)cc3)C2=O)ccc1-n1cnc(C)c1 | -22.3 | inactive | inactive |  |  | 
6 | CC(=O)O[C@@H]1[C@H](O[C@@H]2OC[C@](O)(CO)[C@H]2O)[C@@H](O[C@@H]2O[C@@H](C)[C@H](O)[C@@H](O[C@@H]3O[C@H](CO)[C@@H](O)[C@H](O)[C@H]3O)[C@H]2O)[C@H](OC(=O)[C@]23CCC(C)(C)C[C@H]2C2=CCC4[C@@]5(C)C[C@H](O)[C@H](O[C@@H]6O[C@H](C(=O)O)[C@@H](O)[C@H](O)[C@H]6O)[C@@](C)(C(=O)O)C5CC[C@@]4(C)[C@]2(C)CC3)O[C@@H]1C (stereo not given in full) | -16.8 |  |  | 3.67% [at 11.2 µM] | -13.4% [at 11.2 µM] | 
7 | CC(C)(C)c1ccc(-c2nc3ccccc3[nH]2)cc1 | -14.3 | inactive | 8.91 µM (active) |  |  | 
8 | Nc1ccc(-n2nc(C(F)(F)F)cc2C(F)(F)F)cc1 | 0.893 | inactive | inactive |  |  | 
9 | O=C(NC[C@H]1CN(c2ccc(N3CCOCC3=O)cc2)C(=O)O1)c1ccc(Cl)s1 | 5.25 | inactive | inactive |  |  | 
10 | CC/C=C\C[C@H]1C(=O)C=C[C@@H]1CCCCCCCC(=O)O | -8.93 | inactive | inactive |  |  | 
11 | CC12CCC3c4ccc(O)cc4CCC3C1CC(OC1OC(C(=O)O)C(O)C(O)C1O)C2O (stereo not given) | -10.3 | inactive | inactive |  |  | 
12 | CC1=CCC2C(C)(CO)CCCC2(C)C1CC12OC1C(O)C(CO)=CC2O (stereo not given) | 12.2 | inactive | inactive |  |  | 
13 | Cc1c(N2C(=O)c3ccc(C(=O)O)cc3C2=O)c(=O)n(-c2ccccc2)n1C | -5 | inactive | inactive |  |  | 
14 | CC1(C)CC[C@]2(C(=O)OC3OC(CO)C(O)C(O)C3O)CC[C@]3(C)C(=CCC4[C@@]5(C)CC[C@H](OC6OC(C(=O)O)C(O)C(OC7OC(CO)C(O)C(O)C7O)C6O)C(C)(C)C5CC[C@]43C)C2C1 (stereo not given in full) | -22.1 | inactive | inactive |  |  | 
15 | Cc1ccc([C@@H]2CC=C(C(=O)O)[C@H](c3ccc(C(C)(C)C)cc3)N2S(=O)(=O)c2ccc(C)cc2)cc1 | -26.3 | inactive | inactive |  |  | 
16 | NC(=O)NCCCC(NC(=O)Cc1ccccc1)C(=O)O (stereo not given) | -1.79 | inactive | inactive |  |  | 
17 | C=C1CCC2C(C)(C)CC(=O)CC2(C)C1CCC(C)CCO (stereo not given) | 6.25 | inactive | inactive |  |  | 
18 | CC1(C)CC[C@]2(C(=O)O)CC[C@]3(C)C(=CCC4[C@@]5(C)C[C@@H](O)[C@H](O)C(C)(C)C5CC[C@]43C)[C@@H]2[C@@H]1O (stereo not given in full) | -0.893 | inactive | inactive |  |  | 
19 | COC1CCCC/C(C)=C/C2C=C(C)C(C)C3C(CC(C)C)NC(=O)C23C(=O)C1 (stereo not given) | -5.34 | inactive | inactive |  |  | 
20 | CC/C=C\CC1C(=O)C=CC1(CCCCCCCC(=O)O)OC(C)=O (stereo not given) | -22.9 | inactive | inactive |  |  | 
21 | Nc1nc(Nc2ccc(S(N)(=O)=O)cc2)n(C(=S)Nc2c(F)cccc2F)n1 |  | inactive | inactive |  |  | 2.13 µM (active)
22 | CC(=O)NC(C(=O)O[C@H]1CCC(C)(C)[C@@H]2CC=C3C(=O)OCC3(O)[C@@]12C)C(C)C (stereo not given in full) | 20.6 | inactive | inactive |  |  | 
23 | CC(=O)O[C@H]1[C@H](O[C@H]2CC[C@]34C[C@]35CC[C@]3(C)[C@@H]([C@@]6(C)CC[C@@H](C(C)(C)O)O6)[C@@H](O)C[C@@]3(C)[C@@H]5C[C@H](O[C@@H]3O[C@H](CO)[C@@H](O)[C@H](O)[C@H]3O)[C@H]4C2(C)C)OC[C@@H](OC(C)=O)[C@@H]1O | -7.67 | inactive | inactive |  |  | 
24 | CC(C)=C[C@@H]1[C@H](CO[C@@H]2O[C@H](CO)[C@@H](O)[C@H](O)[C@H]2O)C1(C)C | -9.82 | inactive | inactive |  |  | 
25 | COc1cc(O)c2c(c1Cl)CC(C)OC2=O (stereo not given) | 7.14 | inactive | inactive |  |  | 

Row | Structure (SMILES) | activation [1] [%] | Potency [2] | Potency [3] | activity change, negative = inhibition [2] | activity change, negative = inhibition [3] | Potency [1]
26 | CC1(C)CC[C@]2(C(=O)O[C@@H]3O[C@H](CO)[C@@H](O)[C@H](O)[C@H]3O)CC[C@]3(C)C(=CCC4[C@@]5(C)CC[C@H](O[C@H]6O[C@H](CO)[C@@H](O)[C@H](O[C@@H]7O[C@H](CO)[C@@H](O)[C@H](O)[C@H]7O)[C@H]6O)C(C)(C)C5CC[C@]43C)[C@@H]2C1 (stereo not given in full) | 15.3 | inactive | inactive |  |  | 
27 | C=C[C@H]1[C@H](O[C@@H]2O[C@H](CO)[C@@H](O)[C@H](O)[C@H]2O)OC=C(C(=O)OC)[C@H]1CC(=O)O | -12.2 | inactive | inactive |  |  | 
28 | C=C1CCC2C(C)(C(=O)O)CCCC2(C)C1CCC1=CCOC1=O (stereo not given) | 31.2 | inactive | inactive |  |  | 
29 | CC(C)(C)[C@H](NC(=O)c1ccc(N)c(Cl)c1)C(=O)N1CCC[C@H]1C(=O)N[C@H](C#N)CC(=O)O | -7 | inactive | inactive |  |  | 
30 | CC(C)=CCC/C(C)=C/CCC1(C)Oc2c(c(O)cc3c2CN(C(CCC(=O)O)C(=O)O)C3=O)CC1O (stereo not given) | -13.7 | inactive | inactive |  |  | 
31 | C[C@@H](NC(=O)c1ccc(C#Cc2cccc(F)c2)cn1)C(C)(C)O | -4.33 | inactive | inactive |  |  | 
32 | O=C(O)[C@H]1CCCC[C@H]1C(=O)N1CCc2ccccc2[C@H]1CN1C(=O)c2ccccc2C1=O | -3 | inactive | inactive |  |  | 
33 | C=C(C)[C@@H]1CC[C@]2(C(=O)O)CC[C@]3(C(=O)O)[C@H](CCC4[C@@]5(C)CCC(=O)C(C)(C)C5CC[C@]43C)C12 (stereo not given in full) | 33.9 | inactive | inactive |  |  | 
34 | C=C1CC23CC(=O)C4C(CO)(CO)CCCC4(C)C2CCC1C3 (stereo not given) | -3.05 | inactive | inactive |  |  | 
35 | CC(=O)OC1C(OC(=O)c2ccccc2)C2C(C)(C)CC(=O)CC2(C)C23CCC(C)(C2)C(O)CC13 (stereo not given) | -22.3 | inactive | inactive |  |  | 
36 | CC1CCC2(C(=O)O)CCC3(C)C(=CCC4C5(C)C[C@@H](O)[C@@H](O)C(C)(CO)C5CCC43C)C2C1(C)O (stereo not given in full) | 11.6 | inactive | inactive |  |  | 
37 | COC(=O)c1ccnc(-c2cc(C(=O)Nc3ccc(C4(N)CC4)cc3)ccn2)c1 | 1.67 | inactive | inactive |  |  | 
38 | O=C(NCc1ccccc1-c1ccccc1C(=O)NCCc1ccccn1)OCc1ccccc1 | 1 | inactive | inactive |  |  | 
39 | COc1ccc2c3c1O[C@H]1C[C@@H](O)C=C[C@@]31CCN(C)C2 | 27.7 | inactive | inactive |  |  | 
40 | CCC(C)C(=O)OC12C(OC(C)=O)C(C)C3(O)C(C=C(CO)CC4(O)C(=O)C(C)=CC43)C1C2(C)C (stereo not given) | -19.1 | inactive | inactive |  |  | 
41 | CC1=COC(OC2OC(CO)C(O)C(O)C2O)C2C(CO)CC(OC(=O)/C=C/c3ccc(O)cc3)C12 (stereo not given) | -9.16 | inactive | inactive |  |  | 
42 | COC1C(CO)OC(n2cnc3c(=O)[nH]cnc32)C1O (stereo not given) | -12.2 | inactive | inactive |  |  | 
43 | C=C(C)C(C)C1OC23CC4(CO2)C(CCC2C5(C)CCC(OC6OCC(O)C(OC7OC(CO)C(O)C(OC8OCC(O)C(O)C8O)C7O)C6OC6OC(CO)C(O)C6O)C(C)(C)C5CCC24C)C3C(C)(O)C1OC(C)=O (stereo not given) | -19.8 | inactive | inactive |  |  | 
44 | CC1C/C=C/C=C\CCCCC(O)C/C=C/C(=O)O1 (stereo not given) | -17.9 | inactive | inactive |  |  | 
45 | COC(=O)C[C@H]1C(C)(C)[C@H](OC(=O)C(C)C)[C@@]2(O)C(=O)[C@]1(C)C1CC[C@]3(C)C(CC(=O)O[C@H]3c3ccoc3)[C@]13O[C@@H]32 (stereo not given in full) | -17.6 | inactive | inactive |  |  | 
46 | CCC(C)C(=O)O[C@H]1[C@@H](O[C@H]2O[C@H](CO)[C@@H](O)[C@H](O)[C@H]2O)O[C@H](CO)[C@@H](O)[C@@H]1O (stereo not given in full) | 13.7 | inactive | inactive |  |  | 
47 | CC1(C)CC[C@]2(C(=O)O[C@@H]3O[C@H](CO)[C@@H](O)[C@H](O)[C@H]3O)CC[C@]3(C)C(=CCC4[C@@]5(C)C[C@@H](O)[C@H](O)[C@@](C)(CO)C5[C@H](O)C[C@]43C)C2[C@@H]1O (stereo not given in full) | -5.34 | inactive | inactive |  |  | 
48 | CC1(C)CC[C@]2(C(=O)O)CC[C@]3(C)C(=CCC4[C@@]5(C)CC[C@H](O[C@@H]6O[C@H](C(=O)O)[C@@H](O)[C@H](O)[C@H]6O)C(C)(C)C5CC[C@]43C)C2C1 (stereo not given in full) | 11.5 | inactive | inactive |  |  | 
49 | C=C1C(=O)OC2/C=C(\C)CC/C=C(\C)CC(OC(C)=O)C12 (stereo not given) |  | inactive | inactive |  |  | 26.9 µM (active)
50 | O=c1c2cccnc2n(-c2cccc([N+](=O)[O-])c2)c(=O)n1Cc1ccncc1 | -20 | inactive | inactive |  |  | 
